Common to all, as to parameters: scale not given: direction of the effect not stated beside the values
Test [1] concerns the target Protein translocase subunit SecA (Escherichia coli (strain K12)) (UniProt P10408). Nature of the test: Assay to Identify E. coli SecA ATPase Inhibitors. Format: functional. The note with it: 30 µM.
The target in test [2] is T1, Ubiquitin-activating enzyme e1, putative (Leishmania donovani (strain BPK282A1)) (UniProt E9BSI1).
T1 sequence (whole entry): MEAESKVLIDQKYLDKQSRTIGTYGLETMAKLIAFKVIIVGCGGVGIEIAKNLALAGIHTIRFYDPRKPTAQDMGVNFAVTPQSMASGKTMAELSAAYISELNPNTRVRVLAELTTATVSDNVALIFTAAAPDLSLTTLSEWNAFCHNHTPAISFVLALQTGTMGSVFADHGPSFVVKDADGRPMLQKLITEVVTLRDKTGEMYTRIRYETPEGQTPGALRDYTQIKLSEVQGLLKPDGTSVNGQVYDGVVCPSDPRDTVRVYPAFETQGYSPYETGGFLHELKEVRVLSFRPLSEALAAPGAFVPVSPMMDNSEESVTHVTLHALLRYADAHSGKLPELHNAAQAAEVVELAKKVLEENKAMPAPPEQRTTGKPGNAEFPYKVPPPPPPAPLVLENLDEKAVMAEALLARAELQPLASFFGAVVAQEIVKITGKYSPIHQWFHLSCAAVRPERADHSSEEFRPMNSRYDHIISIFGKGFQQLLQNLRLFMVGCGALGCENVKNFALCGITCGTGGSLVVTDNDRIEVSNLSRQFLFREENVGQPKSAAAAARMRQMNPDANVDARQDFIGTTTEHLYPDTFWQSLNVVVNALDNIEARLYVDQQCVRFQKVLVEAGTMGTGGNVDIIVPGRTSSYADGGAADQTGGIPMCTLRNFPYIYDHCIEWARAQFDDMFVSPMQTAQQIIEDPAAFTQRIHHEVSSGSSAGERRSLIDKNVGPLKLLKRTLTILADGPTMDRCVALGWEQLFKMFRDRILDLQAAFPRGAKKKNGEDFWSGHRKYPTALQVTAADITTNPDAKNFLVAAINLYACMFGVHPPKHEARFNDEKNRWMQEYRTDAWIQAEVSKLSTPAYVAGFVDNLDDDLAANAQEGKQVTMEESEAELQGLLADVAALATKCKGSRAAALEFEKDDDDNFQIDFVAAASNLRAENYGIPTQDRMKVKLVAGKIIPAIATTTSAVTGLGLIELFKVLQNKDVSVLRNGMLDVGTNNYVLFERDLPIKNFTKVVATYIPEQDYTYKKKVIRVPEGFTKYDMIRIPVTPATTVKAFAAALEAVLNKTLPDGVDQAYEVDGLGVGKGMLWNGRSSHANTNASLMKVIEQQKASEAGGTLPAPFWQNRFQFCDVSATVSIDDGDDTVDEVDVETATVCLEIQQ
Kind of test: Leishmania donovani Ubiquitin Activating Enzyme (LdE1). The format is functional. The note with it: 30 µM.

Test [3] addresses AMP-activated protein kinase, AMPK (Homo sapiens) (UniProt P54646+O43741+P54619+Q9UGJ0+Q9Y478+Q13131+Q9UGI9). Kind of test: AMP-dependent Kinase enzyme assay. An in vitro enzyme assay that detects ADP turnover that is directly proportional to AMPK activity. This uses naive AMPK that is activated during the assay with MK-8722. The note with it: 30 µM. The format is functional.
Test [4] addresses Sialic acid-binding Ig-like lectin 9 (Homo sapiens) (UniProt Q9Y336). Nature of the test: Hs-Siglec9 ALPHAscreen SOP 20170721. To be noted: 10 µM. (Bead proximity is the source of the signal in Alpha formats.)
Test [5] concerns Trypanosoma cruzi. Kind of test: Trypanosoma cruzi phosphomannomutase and mannose-1-phosphate guanylyltransferase assay. The note with it: 10 µM. The format is functional.
Test [6] addresses T2, Arginase-2, mitochondrial (Homo sapiens) (UniProt P78540).
T2 sequence (whole entry): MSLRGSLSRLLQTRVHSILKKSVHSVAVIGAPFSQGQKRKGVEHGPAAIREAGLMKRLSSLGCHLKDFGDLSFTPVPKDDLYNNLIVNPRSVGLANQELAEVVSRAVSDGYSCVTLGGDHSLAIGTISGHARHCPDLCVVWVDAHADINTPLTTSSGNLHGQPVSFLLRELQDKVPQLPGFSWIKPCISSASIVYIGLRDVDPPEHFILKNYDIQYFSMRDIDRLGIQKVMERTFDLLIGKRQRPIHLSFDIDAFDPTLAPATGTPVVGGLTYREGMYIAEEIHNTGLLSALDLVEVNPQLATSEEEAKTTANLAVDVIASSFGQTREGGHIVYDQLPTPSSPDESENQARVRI
Kind of test: in vitro enzyme assay to detect the production of urea directly proportional to the activity of Arginase II. Further: in the data most compounds retested in dose-response had high values. Format: functional. The note with it: 33.3 µM.

In test [7] the target is T3, Proteasome subunit beta (Trypanosoma cruzi) (UniProt O96673).
T3 sequence (whole entry): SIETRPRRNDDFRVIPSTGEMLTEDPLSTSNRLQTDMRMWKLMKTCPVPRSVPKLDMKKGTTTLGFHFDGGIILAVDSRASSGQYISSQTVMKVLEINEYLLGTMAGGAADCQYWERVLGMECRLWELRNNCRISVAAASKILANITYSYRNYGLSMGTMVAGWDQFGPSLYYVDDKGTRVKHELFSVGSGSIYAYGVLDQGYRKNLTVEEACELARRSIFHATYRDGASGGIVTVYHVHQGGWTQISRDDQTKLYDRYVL
Kind of test: Trypanosoma cruzi proteasome chymotrypsin-like activity (TcProtChymo) assay. Further: in the data most compounds retested in dose-response had high values. The format is functional. The note with it: 9.37 µM.

For test [8], the species on record is Homo sapiens. Nature of the test: To identify inhibition of the IFN signalling (Jak-Stat) pathway via expression of an eGFP reporter gene under the control of an IFN-stimulated response element (ISRE) containing MxA promoter. The format is functional. The note with it: 30 µM.
In test [9] the target is T4, Tyrosyl-tRNA synthetase, putative (Trypanosoma cruzi (strain CL Brener)) (UniProt Q4DSP6).
T4 sequence (whole entry): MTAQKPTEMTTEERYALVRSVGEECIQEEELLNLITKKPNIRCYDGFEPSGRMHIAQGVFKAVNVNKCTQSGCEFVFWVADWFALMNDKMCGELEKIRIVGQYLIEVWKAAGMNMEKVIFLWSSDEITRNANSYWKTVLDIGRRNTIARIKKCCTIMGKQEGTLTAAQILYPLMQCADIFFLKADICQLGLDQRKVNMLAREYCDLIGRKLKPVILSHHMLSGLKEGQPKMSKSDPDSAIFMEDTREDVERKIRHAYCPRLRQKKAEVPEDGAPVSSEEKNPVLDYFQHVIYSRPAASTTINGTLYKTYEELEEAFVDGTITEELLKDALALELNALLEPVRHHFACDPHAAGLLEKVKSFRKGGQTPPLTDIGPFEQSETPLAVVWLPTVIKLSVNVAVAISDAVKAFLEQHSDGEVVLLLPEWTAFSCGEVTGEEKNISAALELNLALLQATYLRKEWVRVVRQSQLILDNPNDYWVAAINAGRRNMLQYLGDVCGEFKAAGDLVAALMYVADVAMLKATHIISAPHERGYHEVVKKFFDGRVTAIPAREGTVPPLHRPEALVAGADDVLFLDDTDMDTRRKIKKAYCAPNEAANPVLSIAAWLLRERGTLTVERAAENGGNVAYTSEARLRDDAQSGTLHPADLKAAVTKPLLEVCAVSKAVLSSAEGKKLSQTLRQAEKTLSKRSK
Nature of the test: Trypanosoma cruzi tyrosyl tRNA synthetase (TcYRS) _High Tyrosine SOP. Further: in the data most compounds retested in dose-response had high values. The format is functional. The note with it: 30 µM.

Test [10] has as its target T4, Tyrosyl-tRNA synthetase, putative (Trypanosoma cruzi (strain CL Brener)). Kind of test: Trypanosoma cruzi tyrosyl tRNA synthetase (TcYRS) SOP. The format is functional. The note with it: 30 µM.
Test [11] deals with Chromo domain-containing protein 1 (Saccharomyces cerevisiae (strain ATCC 204508 / S288c) (Baker's yeast)) (UniProt P32657). Kind of test: ScCHD-1 Enzyme Inhibition Assay. Further: in the data most compounds retested in dose-response had high values. Format: functional. To be noted: 30 µM.

The values below come from ChEMBL document CHEMBL3988442, “University of Dundee, Small-Polar-MMV Screening Library” (2021).

For some of these results: Entries with a potency or affinity are not part of this list.

Protein translocase subunit SecA (Escherichia coli (strain K12)), sequence (P10408 whole entry): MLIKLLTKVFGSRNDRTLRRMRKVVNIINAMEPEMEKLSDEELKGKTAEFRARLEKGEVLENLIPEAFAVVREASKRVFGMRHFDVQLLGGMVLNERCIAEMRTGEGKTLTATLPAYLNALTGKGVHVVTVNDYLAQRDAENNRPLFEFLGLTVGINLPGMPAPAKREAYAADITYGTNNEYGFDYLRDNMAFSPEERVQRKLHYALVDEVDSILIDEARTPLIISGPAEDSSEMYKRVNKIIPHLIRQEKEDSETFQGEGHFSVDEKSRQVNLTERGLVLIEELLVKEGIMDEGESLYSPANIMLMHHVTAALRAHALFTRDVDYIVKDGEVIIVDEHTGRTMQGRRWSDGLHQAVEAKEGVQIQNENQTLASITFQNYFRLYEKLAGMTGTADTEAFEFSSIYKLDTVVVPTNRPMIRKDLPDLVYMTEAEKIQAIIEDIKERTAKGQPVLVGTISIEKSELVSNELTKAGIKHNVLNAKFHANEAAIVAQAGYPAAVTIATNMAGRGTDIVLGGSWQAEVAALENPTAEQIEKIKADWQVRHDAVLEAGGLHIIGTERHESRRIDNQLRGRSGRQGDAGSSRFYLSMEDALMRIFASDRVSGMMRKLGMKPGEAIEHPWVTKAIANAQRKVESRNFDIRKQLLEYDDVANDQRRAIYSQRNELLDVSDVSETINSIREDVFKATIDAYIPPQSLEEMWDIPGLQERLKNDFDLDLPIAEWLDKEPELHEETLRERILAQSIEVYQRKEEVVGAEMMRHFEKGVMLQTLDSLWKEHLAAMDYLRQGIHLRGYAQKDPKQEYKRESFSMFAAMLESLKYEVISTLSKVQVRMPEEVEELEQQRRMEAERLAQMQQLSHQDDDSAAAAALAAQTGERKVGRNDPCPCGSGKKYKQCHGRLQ
Sialic acid-binding Ig-like lectin 9 (Homo sapiens), sequence (Q9Y336 whole entry): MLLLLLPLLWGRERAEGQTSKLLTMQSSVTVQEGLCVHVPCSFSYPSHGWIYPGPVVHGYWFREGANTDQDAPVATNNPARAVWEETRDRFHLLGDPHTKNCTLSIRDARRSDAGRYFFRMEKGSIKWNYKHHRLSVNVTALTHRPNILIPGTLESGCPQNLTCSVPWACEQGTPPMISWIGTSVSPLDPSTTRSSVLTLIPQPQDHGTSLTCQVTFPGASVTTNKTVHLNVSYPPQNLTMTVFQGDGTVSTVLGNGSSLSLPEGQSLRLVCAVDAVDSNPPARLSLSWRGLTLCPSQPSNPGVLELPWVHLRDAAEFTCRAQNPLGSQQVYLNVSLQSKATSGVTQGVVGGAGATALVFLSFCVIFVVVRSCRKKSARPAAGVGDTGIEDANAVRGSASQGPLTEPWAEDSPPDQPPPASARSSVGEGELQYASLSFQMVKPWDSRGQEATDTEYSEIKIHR
Chromo domain-containing protein 1 (Saccharomyces cerevisiae (strain ATCC 204508 / S288c) (Baker's yeast)), sequence (P32657 whole entry, the tested form may be a part): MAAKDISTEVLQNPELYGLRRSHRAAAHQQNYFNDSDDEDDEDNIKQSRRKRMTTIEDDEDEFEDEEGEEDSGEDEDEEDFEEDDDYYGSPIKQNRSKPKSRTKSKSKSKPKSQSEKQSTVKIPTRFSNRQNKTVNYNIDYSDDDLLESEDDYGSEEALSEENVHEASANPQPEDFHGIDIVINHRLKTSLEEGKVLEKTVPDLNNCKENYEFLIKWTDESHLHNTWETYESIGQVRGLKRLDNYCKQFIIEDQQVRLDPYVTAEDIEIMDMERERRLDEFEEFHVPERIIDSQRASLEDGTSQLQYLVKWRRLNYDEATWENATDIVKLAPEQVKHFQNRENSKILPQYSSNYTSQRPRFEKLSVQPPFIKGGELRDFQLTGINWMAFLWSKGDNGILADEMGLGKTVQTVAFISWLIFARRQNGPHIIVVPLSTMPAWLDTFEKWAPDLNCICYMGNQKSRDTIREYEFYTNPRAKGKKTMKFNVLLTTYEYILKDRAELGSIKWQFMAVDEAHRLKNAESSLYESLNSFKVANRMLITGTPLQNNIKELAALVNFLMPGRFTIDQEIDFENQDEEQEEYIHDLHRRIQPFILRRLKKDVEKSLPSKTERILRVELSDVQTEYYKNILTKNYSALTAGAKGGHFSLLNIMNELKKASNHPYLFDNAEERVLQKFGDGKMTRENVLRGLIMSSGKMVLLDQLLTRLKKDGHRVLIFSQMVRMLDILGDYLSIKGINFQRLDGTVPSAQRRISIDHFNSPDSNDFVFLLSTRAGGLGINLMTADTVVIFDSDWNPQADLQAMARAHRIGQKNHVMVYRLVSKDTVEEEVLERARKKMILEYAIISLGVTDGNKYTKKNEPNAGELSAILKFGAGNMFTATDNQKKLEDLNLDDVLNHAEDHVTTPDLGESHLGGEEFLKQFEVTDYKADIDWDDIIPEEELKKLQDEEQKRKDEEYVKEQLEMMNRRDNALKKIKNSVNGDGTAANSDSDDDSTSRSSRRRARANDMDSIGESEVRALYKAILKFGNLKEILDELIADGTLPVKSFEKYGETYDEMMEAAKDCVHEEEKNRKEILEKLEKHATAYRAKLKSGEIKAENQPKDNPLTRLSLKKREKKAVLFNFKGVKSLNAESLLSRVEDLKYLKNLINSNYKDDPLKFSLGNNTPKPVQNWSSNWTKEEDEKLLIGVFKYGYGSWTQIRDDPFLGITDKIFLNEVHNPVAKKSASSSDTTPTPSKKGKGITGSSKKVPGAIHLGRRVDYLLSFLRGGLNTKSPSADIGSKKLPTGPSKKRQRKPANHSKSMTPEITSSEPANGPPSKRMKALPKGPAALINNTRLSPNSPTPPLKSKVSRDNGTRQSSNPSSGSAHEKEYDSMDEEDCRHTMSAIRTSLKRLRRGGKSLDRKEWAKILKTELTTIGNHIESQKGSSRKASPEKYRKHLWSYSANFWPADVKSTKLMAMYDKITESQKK

As to `O=C1CCCc2cc(-c3csc(CCN4CCOC4=O)n3)ccc2N1`, the Percent Effect is -5.49% in [1]; 20.8% in [2]; 0.804% in test [3]; 11.1% in test [4]; 4.12% in test [5]; 2.85% in [6]. The Percent Effect in test [7] was 18.1%; in [8] it was 36.1%; in test [9], 8.74%; in [10], 26.8%; in test [11] it was -9.88%.
Turning to `CN(C)c1ccc(CNC(=O)c2ccc(Cl)cc2F)cc1`, the Percent Effect was -6.46% in [1]; 21.1% in test [2]; -2.58% in [3]; 2.05% in test [4]; 1.46% in test [5]; -4.73% in test [6]. The Percent Effect in test [7] is 13.7%; in [8], 11.1%; in test [9], 4.25%; in test [10] it was 20.8%; in [11], -6.29%.
On to `OC1CCN(Cc2cc3c(cc2Br)OCCO3)CC1`, for which the Percent Effect in test [1] is -3.08%; in test [2], 4.17%; in test [3] it was 1.37%; in [4], -5.64%; in test [5], -7.68%; in test [6] it was 4.42%. For the same compound, the Percent Effect in [7] is 0.526%; in test [8], -3.8%; in [9], 1.05%; in [10] it was 2.56%; in test [11], -1.21%.
As for `O=C(c1ccc[nH]1)N1C[C@H]2CC[C@@H]1CN(C1Cc3ccccc3C1)C2`, the Percent Effect is -0.308% in [1]; 8.11% in [2]; -3.81% in test [3]; 12.3% in test [4]; 3.62% in test [5]; 23.1% in test [6]. The Percent Effect in test [7] is 10.7%; in test [8], -4.7%; in [9] it was 6.45%; in test [10], 18.5%; in test [11], -2.58%.
Turning to `COC(=O)c1cccc(NS(=O)(=O)c2cnc(NC(C)=O)s2)c1`, the Percent Effect in [1] is 1.56%; in test [2] it was 6.67%; in [3], -2.6%; in [4] it was 1.81%; in test [5] it was -6.09%; in test [6] it was -8.63%. In addition, the Percent Effect was 17.4% in test [7]; -6.95% in test [8]; 3.17% in [9]; 0% in test [10]; -6.88% in test [11].
`O=C(Nc1nncs1)NC1CCc2ccccc21` (stereo not drawn): the Percent Effect was 0.119% in test [1]; 5.48% in test [2]; 1.57% in test [3]; 3.21% in [4]; -6.94% in test [5]; -3.19% in test [6]. Besides, the Percent Effect in test [7] was 8.13%; in [8] it was 40.4%; in [9], 6.25%; in test [10], 16.1%; in [11] it was -1.82%.
Consider `CN(C)C(=O)c1cccc(NC(=O)N(CCO)Cc2ccsc2)c1`, for which the Percent Effect in test [1] is -0.273%; in test [2], 9.72%; in [3], -9.76%; in test [4], 7.88%; in [5], 3.79%; in [6] it was 11%. Besides, the Percent Effect was 11.8% in test [7]; -1.39% in test [8]; 5.26% in test [9]; 12.8% in test [10]; -3.15% in test [11].
With `Cc1ccc(NC(C)C(=O)NCc2cccs2)cc1C` (stereo not drawn), the Percent Effect in test [1] was -1.89%; in test [2], 16.4%; in [3] it was 6.74%; in test [4] it was 8.58%; in [5], 0.196%; in test [6], -4.54%. Further, the Percent Effect in test [7] is 17.8%; in test [8], 21.3%; in test [9], -1.07%; in test [10] it was 20%; in test [11], -5.22%.
